A short description of assay [1]: qHTS assay to identify small molecule antagonists of the thyroid receptor (TR) signaling pathway - cell viability counter screen (AID 743064). Note: nearly all actives have a fitted effect of over 50% in size. Note: potency is the fitted concentration of half-maximal effect. The gist of the method:
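Rat GH3 pituitary tumor cells stably expressing two TR response elements driving luciferase were plated, rested 4 h, then dosed with library compounds and T3 (1 nM final). After 23.5 h at 37 °C, CellTiter-Fluor was added for 30 min and fluorescence recorded.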
For orientation: In qHTS, concentration-response curves come from the screen itself.

Assay [2] in a line: qHTS assay to identify small molecule antagonists of the thyroid receptor (TR) signaling pathway (AID 743065). Note: nearly all actives have a fitted effect of over 55% in size. Note: potency is the fitted concentration of half-maximal effect. The gist of the method:
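GH3.TRE-Luc rat pituitary cells carrying two TR response elements driving luciferase were plated for 4 h, given compound plus 1 nM T3 (final), and incubated 23.5 h at 37 C. ONE-Glo luminescence measured reporter inhibition; CellTiter-Fluor fluorescence tracked cytotoxicity.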

Assay [3] has as its system thyroid hormone receptor (rat, GH3 cells). The assay is described as follows: qHTS assay to identify small molecule agonists of the thyroid receptor (TR) signaling pathway (AID 743066; calls by dose curve).
Assay [4] can be described thus: qHTS assay to identify small molecule antagonists of the estrogen receptor alpha (ER-alpha) signaling pathway - cell viability counter screen (AID 743074; calls by dose curve;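 note: HEK293 cells carrying ER-alpha-UAS-bla reporter stimulated with 17beta-estradiol; nearly all actives have a fitted effect of over 45% in size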).
Assay [5] can be described thus: qHTS assay to identify small molecule antagonists of the estrogen receptor alpha (ER-alpha) signaling pathway using the BG1 cell line - cell viability counter screen (AID 743081).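 Note: compound given together with 17beta-estradiol as the ER stimulus; series mostly up to about 70 µM; nearly all actives have a fitted effect of over 45% in size.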
The target in another assay is Aromatase (Homo sapiens) (UniProt P11511). The assay is described as follows: qHTS assay to identify aromatase inhibitors (AID 743083). Note: nearly all actives have a fitted effect of over 55% in size. Note: potency is the fitted concentration of half-maximal effect.
Chain of Aromatase (Homo sapiens) (P11511 whole entry, looked up): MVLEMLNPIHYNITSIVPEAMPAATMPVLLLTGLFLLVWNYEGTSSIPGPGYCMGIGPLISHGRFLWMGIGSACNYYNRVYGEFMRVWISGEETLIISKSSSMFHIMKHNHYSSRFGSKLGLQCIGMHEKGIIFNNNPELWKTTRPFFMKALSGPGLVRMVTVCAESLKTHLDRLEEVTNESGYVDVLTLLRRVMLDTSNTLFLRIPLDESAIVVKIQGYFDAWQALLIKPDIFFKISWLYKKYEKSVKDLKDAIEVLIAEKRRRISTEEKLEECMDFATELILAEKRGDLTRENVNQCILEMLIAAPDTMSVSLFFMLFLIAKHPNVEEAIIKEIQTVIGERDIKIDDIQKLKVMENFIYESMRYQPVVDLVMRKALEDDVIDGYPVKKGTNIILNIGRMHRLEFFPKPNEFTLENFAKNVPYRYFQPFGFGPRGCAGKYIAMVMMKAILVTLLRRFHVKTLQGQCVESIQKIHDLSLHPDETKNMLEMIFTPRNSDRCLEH
Assay [6] is described as follows: qHTS assay to identify aromatase inhibitors - cell viability counter screen (AID 743084).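 Note: cells stimulated with testosterone during compound exposure; nearly all actives have a fitted effect of over 55% in size.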
Assay [7] has as its target Aryl hydrocarbon receptor (Homo sapiens) (UniProt P35869). The assay is described as follows: qHTS assay to identify small molecule that activate the aryl hydrocarbon receptor (AhR) signaling pathway (AID 743085).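 For activation: HG2L7.5c1 human HepG2 liver cells with stably integrated DRE-driven firefly reporter; series mostly up to about 70 µM.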 Note: nearly all actives have a fitted effect of over 15% in size. Note: potency is the fitted concentration of half-maximal effect. The gist of the method: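 Compounds were tested in HepG2 hepatocellular carcinoma cells harbouring a stably integrated luciferase gene under control of 20 DREs. Increased reporter signal after 24 h treatment at 37C was taken as AhR activation.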

The nature of assay [8]: qHTS assay to identify small molecule that activate the aryl hydrocarbon receptor (AhR) signaling pathway - cell viability counter screen (AID 743086).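 Note: HepG2 liver cells carrying the AhR DRE luciferase reporter; series mostly up to about 70 µM; nearly all actives have a fitted effect of over 45% in size.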 The gist of the method: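 HepG2-AhR-luc (HG2L7.5c1) cells, 4000/well, were preincubated 5 h at 37C, exposed to compound in qHTS format for 24 hr at 37C, then given CellTiter-Fluor for 30 min; viability was read as fluorescence in the reporter wells.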

Assay [9] in a line: qHTS assay to identify small molecule antagonists of the peroxisome proliferator-activated receptor gamma (PPARg) signaling pathway - cell viability counter screen (AID 743194). Note: nearly all actives have a fitted effect of over 55% in size. Note: potency is the fitted concentration of half-maximal effect. In short, it runs like this: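 PPARg-UAS-bla HEK293H cells were plated, rested 5 h at 37 C, then treated with compounds plus rosiglitazone (50 nM final) for 17 h at 37 C; viability was then read by CellTiter-Glo luminescence after 30 min at room temperature.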

A short description of assay [10]: qHTS assay for small molecule agonists of the antioxidant response element (ARE) signaling pathway - cell viability counter screen (AID 743203; calls by dose curve; note: nearly all actives have a fitted effect of over 55% in size; note: potency is the fitted concentration of half-maximal effect). In short, it runs like this:
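ATP content via CellTiter-Glo luminescence served as the viability measure. Cells: ARE-bla HepG2, 2,000 per well. Exposure: 16 hrs, 37C/5% CO2.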

The nature of assay [11]: qHTS assay for small molecule activators of the heat shock response signaling pathway - cell viability counter screen (AID 743209). Note: nearly all actives have a fitted effect of over 50% in size. The gist of the method: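 Compounds dissolved in DMSO were added to overnight-plated HSE-bla HeLa cells and left 5 h at 37 C. Cell viability was quantified by luminescence using CellTiter-Glo.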
In assay [12] the target is Peroxisome proliferator-activated receptor gamma (Homo sapiens) (UniProt P37231). The assay is described as follows: qHTS assay to identify small molecule agonists of the peroxisome proliferator-activated receptor gamma (PPARg) signaling pathway (AID 743094; active = well fitted activation curve with a large enough effect in the signal ratio in the repeat runs, not every such curve was filed as active; the % refers to the signal ratio). In short, it runs like this:
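Agonism was assessed in a beta-lactamase reporter system, HEK293H cells with a stably integrated UAS-bla construct under PPARg control; the 17 h treatment at 37C preceded a 1 h room-temperature FRET substrate read.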

A short description of assay [13]: qHTS assay for small molecule agonists of the antioxidant response element (ARE) signaling pathway (AID 743202; active = well fitted activation curve with a large enough effect in the signal ratio in the repeat runs, not every such curve was filed as active; the % refers to the signal ratio; note: potency is the fitted concentration of half-maximal effect). The gist of the method: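 Following a 16 h, 37 C exposure of reporter HepG2 cells (ARE-driven beta-lactamase, 2,000 cells/well) to compounds, FRET substrate was applied for 2 h at room temperature and fluorescence intensity recorded.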
Assay [14] in a line: qHTS assay for small molecule activators of the heat shock response signaling pathway (AID 743210; active = well fitted activation curve with a large enough effect in the signal ratio in the repeat runs, with a control signal flat, not every such curve was filed as active; the % refers to the signal ratio; note: series mostly up to about 63 µM). In short, it runs like this:
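Heat shock element–beta-lactamase HeLa reporter cells; qHTS with compounds for 5 h at 37 C; detection by FRET substrate fluorescence after 2.5 h at RT.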

Assay [15] deals with Peroxisome proliferator-activated receptor gamma (Homo sapiens) (UniProt P37231). The assay is described as follows: qHTS assay to identify small molecule antagonists of the peroxisome proliferator-activated receptor gamma (PPARg) signaling pathway (AID 743191; calls by dose curve; note: series mostly up to about 63 µM; nearly all actives have a fitted effect of over 30% in size). The gist of the method: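 GeneBLAzer PPARg UAS-bla HEK293H cells carrying a UAS-driven beta-lactamase reporter were plated at 3000 cells/well, preincubated 5 h at 37C, then given compound for 17 h at 37C; LiveBLAzer B/G FRET substrate was read after 1 h at room temperature.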
Chain of Peroxisome proliferator-activated receptor gamma (Homo sapiens) (P37231 whole entry, looked up): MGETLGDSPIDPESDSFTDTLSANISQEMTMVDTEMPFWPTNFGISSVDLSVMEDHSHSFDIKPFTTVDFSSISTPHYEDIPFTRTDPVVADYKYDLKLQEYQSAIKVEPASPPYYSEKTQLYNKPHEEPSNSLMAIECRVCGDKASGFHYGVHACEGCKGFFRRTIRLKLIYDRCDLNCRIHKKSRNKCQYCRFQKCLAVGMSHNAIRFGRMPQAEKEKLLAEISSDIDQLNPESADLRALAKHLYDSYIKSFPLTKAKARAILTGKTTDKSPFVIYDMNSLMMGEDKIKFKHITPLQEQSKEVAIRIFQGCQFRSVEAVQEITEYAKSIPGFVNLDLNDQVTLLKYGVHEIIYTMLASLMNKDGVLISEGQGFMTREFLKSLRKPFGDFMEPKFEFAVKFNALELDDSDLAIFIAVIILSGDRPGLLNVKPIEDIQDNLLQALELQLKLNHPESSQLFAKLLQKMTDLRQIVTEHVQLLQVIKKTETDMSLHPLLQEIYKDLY

For assay [16], the target named is Estrogen receptor (Homo sapiens) (UniProt P03372). The assay is described as follows: qHTS assay to identify small molecule antagonists of the estrogen receptor alpha (ER-alpha) signaling pathway (AID 743069; active = well fitted curve in the direction sought with a large enough effect in the signal ratio in the repeat runs, not every such curve was filed as active; the % refers to the signal ratio). The gist of the method:
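A 17beta-estradiol challenge was applied right after compound transfer to ER-alpha-UAS-bla HEK293 cells previously kept in charcoal-stripped serum. Plates stood 18 hr at 37C and 5% CO2; fluorescence was read following 2 hr FRET substrate loading at room temperature.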

For assay [17] the target is unchanged. The assay is described as follows: qHTS assay to identify small molecule agonists of the estrogen receptor alpha (ER-alpha) signaling pathway (AID 743075; calls by dose curve;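 note: HEK293 GripTite cells with ER-alpha and UAS-driven beta-lactamase reporter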; note: potency is the fitted concentration of half-maximal effect).
Assay [18] shares this target. The assay is described as follows: qHTS assay to identify small molecule agonists of the estrogen receptor alpha (ER-alpha) signaling pathway using the BG1 cell line (AID 743079). Note: nearly all actives have a fitted effect of over 20% in size. Note: potency is the fitted concentration of half-maximal effect.
Assay [19] is described as follows: qHTS assay to identify small molecule antagonists of the estrogen receptor alpha (ER-alpha) signaling pathway using the BG1 cell line (AID 743080; calls by dose curve;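 note: BG1 cells stimulated with 17beta-estradiol alongside compound; series mostly up to about 70 µM; nearly all actives have a fitted effect of over 25% in size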). The gist of the method:
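Endogenous full-length ER-alpha in BG1-Luc-4E2 cells drives a stably integrated 4×ERE luciferase gene; compounds were tested against 17beta-estradiol over 21.5 h, with luminescence and multiplexed viability fluorescence recorded.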

Each structure is given as a SMILES string. Several values for one entry are separate records, joined by “and”; a condition that tells them apart may be missing. Equal entries are not always repeated. Inconclusive results are not listed. Some compounds were tested as several samples or in several runs, with calls that do not always agree. Activity calls are given as the source filed them. Unless noted, calls come from the whole dose curve; as a rule, active = well fitted curve in the direction sought with a large enough effect in the repeat runs; inconclusive = weak or mixed curves; inactive = no such curve, though single readings can be large; an effect the other way counts as inactive or inconclusive.

Among the data in PubChem BioAssay (Tox21) are Potency and outcome values, retold here.

Chain of Aryl hydrocarbon receptor (Homo sapiens) (P35869 whole entry, looked up): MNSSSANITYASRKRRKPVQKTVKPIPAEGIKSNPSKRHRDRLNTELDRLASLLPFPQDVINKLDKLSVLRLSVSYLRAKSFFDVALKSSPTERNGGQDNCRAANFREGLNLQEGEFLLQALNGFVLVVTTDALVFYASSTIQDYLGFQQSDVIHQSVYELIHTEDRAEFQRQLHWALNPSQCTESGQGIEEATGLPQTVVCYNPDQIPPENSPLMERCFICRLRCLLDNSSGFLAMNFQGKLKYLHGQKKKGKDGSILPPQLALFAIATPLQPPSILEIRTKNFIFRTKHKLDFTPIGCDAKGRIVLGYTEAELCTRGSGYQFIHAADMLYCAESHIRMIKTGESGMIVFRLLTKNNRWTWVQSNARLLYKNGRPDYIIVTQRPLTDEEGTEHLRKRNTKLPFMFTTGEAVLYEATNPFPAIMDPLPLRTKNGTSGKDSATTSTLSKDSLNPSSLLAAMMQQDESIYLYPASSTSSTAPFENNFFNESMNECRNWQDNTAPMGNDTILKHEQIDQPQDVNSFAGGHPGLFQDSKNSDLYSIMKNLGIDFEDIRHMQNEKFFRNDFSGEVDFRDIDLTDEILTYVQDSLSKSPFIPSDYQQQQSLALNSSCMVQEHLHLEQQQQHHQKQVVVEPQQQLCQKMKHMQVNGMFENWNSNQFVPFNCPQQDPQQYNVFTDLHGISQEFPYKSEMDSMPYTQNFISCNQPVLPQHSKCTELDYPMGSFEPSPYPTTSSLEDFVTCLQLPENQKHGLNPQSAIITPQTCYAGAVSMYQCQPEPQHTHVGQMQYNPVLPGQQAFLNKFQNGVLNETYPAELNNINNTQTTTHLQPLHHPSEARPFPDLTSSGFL
Chain of Estrogen receptor (Homo sapiens) (P03372 whole entry, looked up): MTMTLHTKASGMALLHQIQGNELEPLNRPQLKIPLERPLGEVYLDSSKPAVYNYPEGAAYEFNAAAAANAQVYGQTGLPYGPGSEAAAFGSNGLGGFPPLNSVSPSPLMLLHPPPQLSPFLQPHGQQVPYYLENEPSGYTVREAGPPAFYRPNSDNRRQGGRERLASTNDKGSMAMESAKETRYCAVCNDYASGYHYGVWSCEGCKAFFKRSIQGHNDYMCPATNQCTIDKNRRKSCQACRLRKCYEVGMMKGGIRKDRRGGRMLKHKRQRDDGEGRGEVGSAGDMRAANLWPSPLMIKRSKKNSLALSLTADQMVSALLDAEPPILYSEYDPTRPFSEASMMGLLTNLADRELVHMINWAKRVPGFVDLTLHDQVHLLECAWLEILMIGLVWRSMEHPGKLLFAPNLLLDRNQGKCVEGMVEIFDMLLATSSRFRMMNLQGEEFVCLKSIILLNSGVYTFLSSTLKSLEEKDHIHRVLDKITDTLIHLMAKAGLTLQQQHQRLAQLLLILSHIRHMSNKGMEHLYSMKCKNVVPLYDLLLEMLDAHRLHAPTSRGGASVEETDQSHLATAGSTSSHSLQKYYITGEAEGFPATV

With `CC(C)NCC(O)COc1cccc2ccccc12` (stereo not drawn), the Potency in [1] is 30.6 µM (active); in [2] it was 61.8 µM (active) and 54.5 µM (active). Moreover, the call in [3] was inactive. Further, the Potency result (in [4]; in [5]; with Aromatase (Homo sapiens); in assay [6]; in assay [7]; in assay [8]) was “inactive” in each case. Moreover, the Potency result in assay [9], in assay [10] and in assay [11] was “inactive” throughout.

As to `Cc1ccc(N)c(S(=O)(=O)O)c1`, the Potency result (in assay [1]; in [2]; in assay [4]; in assay [5]; in the assay with Aromatase (Homo sapiens); in [6]) was “inactive” in each case. Moreover, the Potency result in assay [7], in assay [9], in assay [13], in assay [10] and in assay [11] was “inactive” each time. In addition, the molecule was classed as inactive in assay [3], in assay [12] and in [14].

In the case of `CN(C)c1cccc(O)c1`, the Potency entry (in assay [1]; in assay [2]; in [4]; in assay [5]; with Aromatase (Homo sapiens); in assay [6]) was “inactive” throughout. For the same molecule, the Potency result in [8], in [15], in assay [9], in assay [10] and in assay [11] was “inactive” in each case. The outcome in assay [3], in assay [12] and in assay [14] was inactive. The Potency in [7] is 15.6 µM (active) and 30.6 µM (active); in assay [13], 55.3 µM (active).

On to `CS(=O)(=O)Nc1ccc([N+](=O)[O-])cc1Oc1ccccc1`, for which the Potency entry (in assay [1]; in [2]; in [4]; in [5]; with Aromatase (Homo sapiens); in [6]) was “inactive” throughout. The Potency result in assay [7], in assay [8], in assay [9], in [10] and in [11] was “inactive” throughout. Also, the molecule was classed as inactive in [3].

Regarding `O=C1CCCCC1`, the Potency result in [1], in [2], in assay [16], in assay [17], in assay [18] and in assay [19] was “inactive” each time. For the same molecule, the Potency entry (in assay [5]; in the assay with Aromatase (Homo sapiens); in assay [6]; in [7]; in assay [8]; in assay [9]) was “inactive” in each case. Moreover, the Potency result in assay [13], in assay [10] and in [11] was “inactive” each time. Moreover, the molecule was classed as inactive in assay [3], in assay [12] and in [14].

Regarding `ClC1=C(Cl)C(Cl)(Cl)C(Cl)=C1Cl`, the Potency result in assay [1], in assay [16], in [17], in [18], in [19] and in assay [5] was “inactive” each time. The Potency result in [6], in [7] and in assay [11] was “inactive” in each case. The Potency in assay [2] is 54.5 µM (active); with Aromatase (Homo sapiens) it was “inactive and 48.6 µM (active)”; in assay [9], 2.2 µM (active) and 3.09 µM (active); in assay [10], 13.8 µM (active) and 12.2 µM (active). Further, the molecule was classed as inactive in [3].

`O=S(=O)(Oc1ccc(Cl)cc1Cl)c1ccccc1`: the Potency result (in assay [1]; in [2]; in [16]; in [4]; in assay [5]; with Aromatase (Homo sapiens)) was “inactive” throughout. The Potency result in assay [6], in [7], in assay [8], in assay [15], in [9] and in assay [13] was “inactive” in each case. Besides, the Potency result in assay [10] and in assay [11] was “inactive” throughout. Moreover, the call in assay [3] and in [12] was inactive. Moreover, the Potency in assay [17] is 7.9 µM [activator] (active) and 55 µM [activator] (active); in assay [18], 19.7 µM (active) and 30.6 µM (active).

`CCCCC(CC)COC(=O)/C=C\C(=O)OCC(CC)CCCC` (stereo not drawn): the Potency entry (in [1]; in assay [2]; in [4]; in assay [5]; with Aromatase (Homo sapiens); in assay [6]) was “inactive” in each case. Moreover, the Potency entry in assay [7], in assay [8], in assay [15], in assay [9], in assay [10] and in [11] was “inactive” each time. In addition, the molecule was called inactive in assay [3] and in assay [12].
